# Laboratory results published in PubChem BioAssay.
# Results filed as inconclusive are left out. Activity calls are given as the source filed them.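 Rule for the calls, unless noted: active = normalized viability below 100% at a tested concentration; inactive = the rest.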
# Key:
# [1] = growth inhibition of DIPG glioma cells, dose response, cell-based, SU-DIPG-XVII, MIPE5.0, CellTiter-Glo, qHTS (AID 1347060; cut-off not given, nearly all actives have AC50 up to about 26 µM;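 for AC50: cells exposed to compound for 48 hours before viability readout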); details: SU-DIPG-XVII viability, CellTiter-Glo ATP luminescence
# [2] = growth inhibition of DIPG glioma cells, dose response, cell-based, SU-DIPG-XIII, MIPE4.0, CellTiter-Glo, qHTS (AID 1347061; cut-off not given, nearly all actives have AC50 up to about 37 µM;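 note: cells exposed to compound for 48 hours before readout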); details: SU-DIPG-XIII viability, CellTiter-Glo ATP luminescence
# [3] = growth inhibition of DIPG glioma cells, dose response, cell-based, JHH-DIPG-1, MIPE4.0, CellTiter-Glo, qHTS (AID 1347062; cut-off not given, nearly all actives have AC50 up to about 27 µM;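 for AC50: cells exposed to compound for two days before readout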); details: JHH-DIPG-1 viability, CellTiter-Glo ATP luminescence
# [4] = growth inhibition of DIPG glioma cells, dose response, cell-based, SU-DIPG-IV, MIPE4.0, CellTiter-Glo, qHTS (AID 1347063; cut-off not given, nearly all actives have AC50 up to about 30 µM;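 note: compound exposure lasted 48 hours before the viability readout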); details: SU-DIPG-IV viability, CellTiter-Glo ATP luminescence
# [5] = growth inhibition of DIPG glioma cells, dose response, cell-based, SU-DIPG-XIII, MIPE5.0, CellTiter-Glo, qHTS (AID 1347064; cut-off not given, nearly all actives have AC50 up to about 23 µM;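 for AC50: cells exposed to compound for 48 hours before the viability read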); details: SU-DIPG-XIII viability, CellTiter-Glo ATP luminescence
# [6] = viability loss in pontine glioma line – cell-based, SU-DIPG-XXV, MIPE5.0, CellTiter-Glo, qHTS, dose response (AID 1347065; cut-off not given, nearly all actives have AC50 up to about 26 µM;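 note: cells exposed to compound for 48 hours before ATP readout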); details: CellTiter-Glo ATP luminescence
# [7] = SU-DIPG-VI glioma cell viability, MIPE4.0 library, CellTiter-Glo luminescence, qHTS (AID 1347066; cut-off not given, nearly all actives have AC50 up to about 30 µM;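 note: cells exposed to compound for 48 hours before readout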); details: CellTiter-Glo ATP luminescence
# [8] = JHH-DIPG-1 glioma cell viability, MIPE5.0 library, CellTiter-Glo luminescence, qHTS (AID 1347067; cut-off not given, nearly all actives have AC50 up to about 26 µM;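 note: cells exposed to compound for 48 hours before readout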); details: JHH-DIPG-1 glioma viability, CellTiter-Glo ATP luminescence
# [9] = SU-DIPG-XXV glioma cell viability, MIPE5.0 library, qHTS (AID 1347068; cut-off not given, nearly all actives have IC50 up to about 30 µM)
# [10] = ovarian cancer cell viability with rucaparib, profiling panel, oncology-focused library, rucaparib conditional (AID 1508598); details: patient-derived ovarian cancer cells, CellTiter-Glo viability, 144 h, stronger effect = lower value
# [11] = sensitizers of A549 cells to miR-34 induction, primary screen, imaging, A549 dox-inducible miR-34, nuclei and caspase counts (AID 1347080;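 active = compounds whose cell count with miR-34 switched on is under 0.7 times the count with it off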); details: A549 miR-34 inducible, Hoechst nuclei count, 48 h
# [12] = survival rescue of mitochondrial mutant cells in low glucose, primary screen, MELAS cybrids, Rieske KO mouse fibroblasts, CellTiter-Glo (AID 1508586;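 active = mean z-score across replicates of 1.96 or higher in either the MELAS or the Rieske mutant cell line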;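 note: z relative to plate mean and SD of compound and empty wells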)
smiles,measurement,setting,value
C=CC(=O)N1CCC[C@@H](n2nc(-c3ccc(Oc4ccccc4)cc3)c3c(N)ncnc32)C1,AC50,[1],5.9 µM (active)
same,AC50,[2],18.7 µM (active)
same,AC50,[3],23.5 µM (active)
same,AC50,[4],5.26 µM (active)
same,AC50,[5],20.9 µM (active)
same,AC50,[6],9.34 µM (active)
same,AC50,[7],16.6 µM (active)
same,AC50,[8],16.6 µM (active)
same,outcome,[9],inactive
same,viability,"[10]; at 0.000305 µM, OCI-C5x cells, with rucaparib 10 µM, 100% = cells with rucaparib alone",99.2% (active)
same,viability,"[10]; at 0.000305 µM, OCI-C5x cells, without rucaparib",119% (inactive)
same,viability,"[10]; at 0.000305 µM, OCI-P5x cells, with rucaparib 20 µM, 100% = cells with rucaparib alone",88.6% (active)
same,viability,"[10]; at 0.000305 µM, OCI-P5x cells, without rucaparib",94.3% (active)
same,viability,"[10]; at 0.00122 µM, OCI-C5x cells, with rucaparib 10 µM, 100% = cells with rucaparib alone",108% (inactive)
same,viability,"[10]; at 0.00122 µM, OCI-C5x cells, without rucaparib",118% (inactive)
same,viability,"[10]; at 0.00122 µM, OCI-P5x cells, with rucaparib 20 µM, 100% = cells with rucaparib alone",77.7% (active)
same,viability,"[10]; at 0.00122 µM, OCI-P5x cells, without rucaparib",48.3% (active)
same,viability,"[10]; at 0.00488 µM, OCI-C5x cells, with rucaparib 10 µM, 100% = cells with rucaparib alone",106% (inactive)
same,viability,"[10]; at 0.00488 µM, OCI-C5x cells, without rucaparib",108% (inactive)
same,viability,"[10]; at 0.00488 µM, OCI-P5x cells, with rucaparib 20 µM, 100% = cells with rucaparib alone",95.6% (active)
same,viability,"[10]; at 0.00488 µM, OCI-P5x cells, without rucaparib",103% (inactive)
same,viability,"[10]; at 0.0195 µM, OCI-C5x cells, with rucaparib 10 µM, 100% = cells with rucaparib alone",112% (inactive)
same,viability,"[10]; at 0.0195 µM, OCI-C5x cells, without rucaparib",112% (inactive)
same,viability,"[10]; at 0.0195 µM, OCI-P5x cells, with rucaparib 20 µM, 100% = cells with rucaparib alone",93.8% (active)
same,viability,"[10]; at 0.0195 µM, OCI-P5x cells, without rucaparib",103% (inactive)
same,viability,"[10]; at 0.0781 µM, OCI-C5x cells, with rucaparib 10 µM, 100% = cells with rucaparib alone",114% (inactive)
same,viability,"[10]; at 0.0781 µM, OCI-C5x cells, without rucaparib",111% (inactive)
same,viability,"[10]; at 0.0781 µM, OCI-P5x cells, with rucaparib 20 µM, 100% = cells with rucaparib alone",86.9% (active)
same,viability,"[10]; at 0.0781 µM, OCI-P5x cells, without rucaparib",100% (inactive)
same,viability,"[10]; at 0.313 µM, OCI-C5x cells, with rucaparib 10 µM, 100% = cells with rucaparib alone",112% (inactive)
same,viability,"[10]; at 0.313 µM, OCI-C5x cells, without rucaparib",120% (inactive)
same,viability,"[10]; at 0.313 µM, OCI-P5x cells, with rucaparib 20 µM, 100% = cells with rucaparib alone",86.1% (active)
same,viability,"[10]; at 0.313 µM, OCI-P5x cells, without rucaparib",91.8% (active)
same,viability,"[10]; at 1.25 µM, OCI-C5x cells, with rucaparib 10 µM, 100% = cells with rucaparib alone",108% (inactive)
same,viability,"[10]; at 1.25 µM, OCI-C5x cells, without rucaparib",125% (inactive)
same,viability,"[10]; at 1.25 µM, OCI-P5x cells, with rucaparib 20 µM, 100% = cells with rucaparib alone",92.3% (active)
same,viability,"[10]; at 1.25 µM, OCI-P5x cells, without rucaparib",93.7% (active)
same,viability,"[10]; at 5 µM, OCI-C5x cells, with rucaparib 10 µM, 100% = cells with rucaparib alone",113% (inactive)
same,viability,"[10]; at 5 µM, OCI-C5x cells, without rucaparib",121% (inactive)
same,viability,"[10]; at 5 µM, OCI-P5x cells, with rucaparib 20 µM, 100% = cells with rucaparib alone",57.3% (active)
same,viability,"[10]; at 5 µM, OCI-P5x cells, without rucaparib",88.7% (active)
O=C(c1ccc(C(=O)N2CCC(N3CCCC3)CC2)c(Nc2ccccc2)c1)N1CCC(N2CCCC2)CC1,outcome,[1],inactive
same,outcome,[2],inactive
same,outcome,[3],inactive
same,outcome,[4],inactive
same,outcome,[5],inactive
same,outcome,[6],inactive
same,outcome,[7],inactive
same,outcome,[8],inactive
same,outcome,[9],inactive
same,fold change,"[11]; stronger effect = lower value, cell number ratio, induced over uninduced",0.897 (inactive)
same,fold change,[11]; measured here: relative caspase fold change +Dox/-Dox,1.63
same,cell count,"[11]; measured here: total cells with miR-34 induction, stronger effect = lower value",8000
same,cell count,[11]; measured here: total cells without miR-34 induction,8920
same,z-score,"[12]; MELAS cybrid survival, CellTiter-Glo 48 h, stronger effect = higher value",-0.111 (inactive)
same,z-score,"[12]; Rieske KO mouse fibroblast survival, CellTiter-Glo 72 h",-0.294
